In all, about 310,000 compounds went through this assay and about 14,000 (4.5%) showed an effect of 50% or more. Effects have a minus sign here. Only a selection was taken, and strong results are over-represented in it overall.
Each molecule was assayed against human ether-à-go-go-related gene (hERG) potassium channel (human, UniProt Q12809) (assay: primary screen, population patch clamp on CHO cells stably expressing hERG; higher = less effect of the substance).
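Further: peak tail current of the secondary pulse compared with the same well before compound.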

human ether-à-go-go-related gene (hERG) potassium channel, sequence (Q12809 whole entry, looked up): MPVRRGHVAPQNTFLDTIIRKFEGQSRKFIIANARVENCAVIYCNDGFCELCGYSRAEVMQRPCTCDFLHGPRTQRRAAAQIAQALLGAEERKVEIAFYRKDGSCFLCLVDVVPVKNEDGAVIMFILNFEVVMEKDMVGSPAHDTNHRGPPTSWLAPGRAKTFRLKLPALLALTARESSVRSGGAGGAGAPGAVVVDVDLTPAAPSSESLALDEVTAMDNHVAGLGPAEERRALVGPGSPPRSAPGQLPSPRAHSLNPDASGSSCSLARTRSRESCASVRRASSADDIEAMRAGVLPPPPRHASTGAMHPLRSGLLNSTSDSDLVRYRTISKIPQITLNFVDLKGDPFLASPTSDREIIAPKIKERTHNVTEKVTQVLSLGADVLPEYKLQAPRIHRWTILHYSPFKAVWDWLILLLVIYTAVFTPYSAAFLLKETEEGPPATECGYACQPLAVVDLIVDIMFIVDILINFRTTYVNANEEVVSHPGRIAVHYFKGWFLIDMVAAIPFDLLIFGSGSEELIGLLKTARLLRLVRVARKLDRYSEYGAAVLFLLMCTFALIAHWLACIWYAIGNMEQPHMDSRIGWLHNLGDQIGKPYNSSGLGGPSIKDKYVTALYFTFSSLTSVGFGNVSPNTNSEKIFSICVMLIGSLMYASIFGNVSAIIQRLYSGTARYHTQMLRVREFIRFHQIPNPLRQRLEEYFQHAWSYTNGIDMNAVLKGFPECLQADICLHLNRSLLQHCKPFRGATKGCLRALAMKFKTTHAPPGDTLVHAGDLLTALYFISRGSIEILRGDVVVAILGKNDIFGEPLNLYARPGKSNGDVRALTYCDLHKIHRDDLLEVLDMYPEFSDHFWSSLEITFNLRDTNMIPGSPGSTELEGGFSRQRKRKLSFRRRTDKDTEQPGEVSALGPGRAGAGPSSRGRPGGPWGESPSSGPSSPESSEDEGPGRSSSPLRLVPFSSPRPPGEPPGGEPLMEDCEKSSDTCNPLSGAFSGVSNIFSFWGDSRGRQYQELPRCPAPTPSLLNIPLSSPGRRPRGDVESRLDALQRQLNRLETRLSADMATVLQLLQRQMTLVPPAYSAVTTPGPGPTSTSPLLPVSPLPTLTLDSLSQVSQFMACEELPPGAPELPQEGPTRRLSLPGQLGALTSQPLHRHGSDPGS

Compound	hERG current change (%, negative = inhibition) at 10uM [%]
CCn1c(SCC(=O)N/N=C(\C)c2ccncc2)nnc1-c1ccc(C)cc1	-20.6
CSc1cccc(CN2CCC(CO)(Cc3cccc(C(F)(F)F)c3)CC2)c1	-64.4
CCCCCOc1ccc(NC(=O)C(=O)NCC2CCCN2CC)cc1 (stereo not shown)	-77.9
O=[N+]([O-])c1ccc(-c2ccc(/C=N/O)o2)cc1	8.69
O=S(=O)(NCc1cccs1)c1ccc(Br)s1	2.07
Cc1ccc(-n2nc3c(=O)n(C(C)C(=O)NCCCc4ccccc4)nc(C)c3c2C)cc1 (stereo not shown)	-55.2
CCOCCCNCc1cccc(OCc2ccc(F)cc2)c1	-50.1
CCOC(=O)c1ccc(N=c2sc(C(=O)OC)cc(=O)n2Cc2ccco2)cc1	13.7
Cc1cc(OCC(=O)Nc2c(C)n(C)n(-c3ccccc3)c2=O)ccc1[N+](=O)[O-]	-23.5
COc1cc(OC)cc(C(=O)NC2CCCN(Cc3ccc(Cl)cc3)C2)c1 (stereo not shown)	-37.1
CC(Sc1nnc(C2CCCCC2)n1N)C(=O)NCc1ccc2c(c1)OCO2 (stereo not shown)	3.2
CCN(CC)C(=O)N1CCC(NC(=O)c2ccccc2)CC1	12.6
Cc1cc(=O)oc2cc(OCC(=O)NC3CC(C)(C)NC(C)(C)C3)ccc12	-34.2
COC(=O)c1ccc(/C=N/OCC(=O)NCc2ccc(F)cc2)cc1	17.9
CCOC(=O)c1[nH]c2cc3c(cc2c1NC(=O)CN1CCc2ccccc2C1)OCO3	-0.934
COC(=O)c1nc(NC(=O)c2ccccc2)n[nH]1	-9.58
COCCCNC(=O)CSc1nc2cc(C(=O)NCCOC)ccc2c(=O)n1Cc1ccc2c(c1)OCO2	-4.37
COc1ccc(S(=O)(=O)NNC(=O)c2csc(-n3nc(C)cc3C(F)(F)F)n2)cc1	19.9
Nc1nnnn1/N=C/c1cccs1	3.28
O=C(NC(Cc1c[nH]c2ccccc12)C(=O)O)c1cccs1 (stereo not shown)	18.6
CC1=C(C#N)C(NC(=O)C(C)(C)C)(C(F)(F)F)C(=O)N1 (stereo not shown)	1.3
O=C(O)CCn1cc(/C=C2\NC(=S)N(c3ccccc3)C2=O)c(-c2ccc(Br)cc2)n1	30.1
O=C(c1cn(-c2ccccc2)nc1-c1ccccc1)N1CCOCC1	-4.6

Compound	hERG current change (%, negative = inhibition) at 10uM [%]
O=C(CCCN1CCC(C(=O)c2ccc(F)cc2)CC1)c1ccc(F)cc1	-78.5
N#CCC(=O)N/N=C/c1ccccc1Cl	6.55
Cc1ccc2c(c1)N(CC(=O)N1CCCc3ccccc31)C(=O)CO2	-8.16
O=C(NCCN1CCOCC1)/C(=C\c1ccccc1F)NC(=O)c1ccccc1	-26.5
O=C(/C=C/c1c(Cl)cccc1Cl)N1CCN(c2ncccn2)CC1	-72.7
COCCn1c(-c2ccc(F)cc2)nc2oc3cc(OC)ccc3c(=O)c2c1=O	-19.6
c1ccc(SCc2cn3cccnc3n2)nc1	15.1
O=C(O/N=C(/c1ccccc1)c1ccncc1)c1ccccc1[N+](=O)[O-]	-14
O=c1[nH]c2ccccc2c(O)c1-[n+]1ccccc1.[Cl-]	22.5
Cc1ccc(OCCCCNC(C)c2ccccc2)c(C)c1 (stereo not shown)	2.1
Cc1ncoc1C(=O)N1CCCC(C(=O)c2ccc3c4c(cccc24)CC3)C1 (stereo not shown)	-15.5
O=C(NN=C1CCCCC1)Nc1ccccc1Cl	3.82
Cc1cc(NC(=O)c2cnn3cccnc23)no1	-0.805
CCCCc1ccc(NC(=O)CSc2nc(=O)n(CCN(CC)CC)c3c2CCCC3)cc1	-66.7
Cc1cc(C)c(C#N)c(Nc2cccc(Br)c2)n1	12.5
CC(C)(C)c1nn(-c2ccccc2)c2[nH]c(=O)c(CNc3ccc4c(c3)OCCO4)cc12	-4.99
O=C(NCCN1CCCCC1)c1ccc(Oc2cc(Cl)cc(Cl)c2)o1	-54.8
OC(COc1ccccc1)Cn1cc(Br)cn1 (stereo not shown)	0.0411
CC(C)(Oc1ccc(Cl)cc1)C(=O)NC1CC1	1.41
CCC(=O)N1N=C(c2cccs2)CC1c1ccc(OC)cc1 (stereo not shown)	15.9
COc1ccc(CCn2c(O)c(C=Nc3ccc(NC(C)=O)cc3)c(=O)[nH]c2=O)cc1OC	27.6
O=C(Nc1nccs1)C1CCN(S(=O)(=O)c2ccccc2)CC1	-14.1
CNC1=C([N+](=O)[O-])CC([N+](=O)[O-])=C(N2CCNCC2)N1C	8.57

Compound	hERG current change (%, negative = inhibition) at 10uM [%]
O=C(NNc1nc2c(F)cc(F)cc2s1)c1ccccc1	8.87
COc1cccc(/C=C2\SC(=S)N(CCC(=O)NNC(=O)c3ccccc3OC)C2=O)c1	18.5
COc1cc(C(O)P(=O)(OCCC(C)C)c2ccc(N(C)C)cc2)cc(OC)c1OC (stereo not shown)	10.9
OCC1(Cc2ccccc2F)CCCN(CCc2ccccc2)C1 (stereo not shown)	-74.8
COc1cccc(CN(C)C(=O)c2ccc(NS(=O)(=O)c3ccc(F)cc3)cc2)c1OC	-9.34
COc1cccc(NC(=O)CSc2nc(=O)n(CCN(C)C)c3c2CCCC3)c1	-49.9
Cl.OCCNCc1cc(Br)ccc1OCc1ccc(Cl)cc1	-66.6
O=C(CSc1nc2[nH]ncc2c(=O)n1-c1ccccc1)c1ccc2c(c1)OCCO2	-6.39
Cc1cc(=O)oc(C)c1C(=O)OCC(=O)c1ccccc1	-5.02
O=C(N/N=C/C=C/c1ccccc1)C1CC1(c1ccccc1)c1ccccc1 (stereo not shown)	-1.54
Cc1cc(C)cc(NC(=S)NCc2ccc3c(c2)OCO3)c1	-8.9
CCOc1ccc(CNC(=O)CN2C(=O)C(c3ccccc3)Oc3cccnc32)cc1 (stereo not shown)	-3.6
O=C(NCCc1ccc(C(F)(F)F)cc1)C1CCC(=O)N(CCc2cccc(F)c2)C1 (stereo not shown)	-51.4
COC(=O)c1c(SCc2cccc3ccccc23)nc(=O)[nH]c1C	7.87
Br.Cn1c(=N)n(CC(=O)O)c2ccccc21	-5.99
[N-]=[N+]=NC[C@H](Cc1ccccc1)N1CCN(Cc2ccccc2)CCC1=O	3.9
COc1ccc(C(=O)Nn2cnc3ccccc3c2=O)cc1[N+](=O)[O-]	-4.64
Cc1cc(NC(=O)COc2ccccc2C)ccc1NC(=O)c1cccs1	0.541
CCCCCCCNC(=O)C1(CC2CC(c3ccc(Cl)cc3)=NO2)CCN(C(=O)Cc2ccc(F)cc2)CC1 (stereo not shown)	-11
CC1(NC(=S)Nc2ccccc2)CCS(=O)(=O)C1 (stereo not shown)	13.8
CC(C)c1ccc(NC(=O)CNC(=O)Cn2cnc3ccccc3c2=O)cc1	3.21
CCN1CCCC1CNCC(O)COc1ccc(C(C)(C)C)cc1C.O=C(O)C(=O)O (stereo not shown)	-54.4
COCc1ccc(CN2CCCC(CO)(Cc3cccc(Cl)c3)C2)o1 (stereo not shown)	-46.1

Compound	hERG current change (%, negative = inhibition) at 10uM [%]
CCNc1nc(NCC)nc(OCCOC(=O)Nc2ccccc2)n1	-0.811
CCOc1ncnc2c1sc1nc(C)cc(C)c12	16
Cc1ccc(-n2c(SCC(=O)N/N=C/c3c(C)nn(-c4ccccc4)c3C)nc3ccccc3c2=O)cc1	-7.33
Cc1ccc(S(=O)(=O)N2CCCCC2)cc1NC(=O)CCc1nc2ccccc2c(=O)[nH]1	-24.3
COc1ccccc1-c1c(C)nn2c(N3CCCCCC3)cc(C)nc12	-8.02
CN(C)Cc1c(O)ccc2occ(C(=O)c3ccc(F)cc3)c12	-69.6
CCN1/C(=C2\C(=O)N(c3ccccc3)N=C2C)C=Cc2cc(C)ccc21	-40
CN(CC(=O)NCc1ccc(F)cc1)Cc1ccc(Br)cc1	-35.5
COc1ccc(NC(=O)N2CCCC2)cc1OC	-10.2
CCOC(=O)C(NC(=O)c1cccnc1)(Nc1cccc(C)n1)C(F)(F)F (stereo not shown)	1.24
CCCn1c(N)[n+](CC(=O)c2ccco2)c2ccccc21.[Br-]	-11.1
COC(=O)c1ccccc1S(=O)(=O)N1CCC(C(=O)OC(C)C(=O)Nc2ccccc2OC)CC1 (stereo not shown)	-51.3
O=C(CSC1=NCCS1)Nc1ccnc2ccccc12	-5.91
CCOC(=O)C1(Cc2ccccc2C(F)(F)F)CCN(CCCn2cccn2)CC1	-82.1
COC(=O)c1ccccc1NC(=O)Cn1c(=O)n(CCC(=O)NC2CCN(Cc3ccccc3)CC2)c(=O)c2ccccc21	-34.8
COc1ccccc1CNC(=O)COC(=O)c1cc([N+](=O)[O-])ccc1N1CCOCC1	-48.9
CCO[C@@H]1OC(C(=O)N2CCCCCCC2)=C[C@H](c2ccc(C(F)(F)F)cc2)[C@H]1CCCO	-21.4
Cc1ccc(CNc2ccc3nnc(-c4ccccc4)n3n2)cc1	15.7
C=C(C)COc1ccc(-c2[nH]ncc2Oc2ccccc2OC)c(O)c1	-55.2
O=C(Cc1ncc(C(F)(F)F)cc1Cl)N1CCN(c2ccccn2)CC1	-17.2
CCN(Cc1ccccc1)S(=O)(=O)c1ccc(C(=O)N(CCCN(C)C)c2nc3cc(OC)ccc3s2)cc1.Cl	-58.3
O=C(CO/N=C/c1ccccc1OC(F)F)NCc1cccs1	-12.9

Reference: publication PMC4336329 (PLoS ONE, 2015)
